# Measured values taken from PubChem BioAssay AID1671190 (National Center for Advancing Translational Sciences (NCATS), 2021).
# The campaign covered roughly 580,000 compounds. About 6,100 (1.1%) were called active. Another 15% or so got no clear call; they are omitted. Shown is part of a subset that was picked to be rich in actives. Unmarked numbers belong to inactive results. Calls come from the whole dose curve; as a rule, active = well fitted inhibition curve with a large enough effect; inconclusive = small, poorly fitted or top-dose-only effect, or another doubt; inactive = no such curve, though single readings can be large or run the other way.
# Biological target: Polyunsaturated fatty acid lipoxygenase ALOX12 (Homo sapiens) (UniProt P18054)
# Sequence (P18054 whole entry, looked up): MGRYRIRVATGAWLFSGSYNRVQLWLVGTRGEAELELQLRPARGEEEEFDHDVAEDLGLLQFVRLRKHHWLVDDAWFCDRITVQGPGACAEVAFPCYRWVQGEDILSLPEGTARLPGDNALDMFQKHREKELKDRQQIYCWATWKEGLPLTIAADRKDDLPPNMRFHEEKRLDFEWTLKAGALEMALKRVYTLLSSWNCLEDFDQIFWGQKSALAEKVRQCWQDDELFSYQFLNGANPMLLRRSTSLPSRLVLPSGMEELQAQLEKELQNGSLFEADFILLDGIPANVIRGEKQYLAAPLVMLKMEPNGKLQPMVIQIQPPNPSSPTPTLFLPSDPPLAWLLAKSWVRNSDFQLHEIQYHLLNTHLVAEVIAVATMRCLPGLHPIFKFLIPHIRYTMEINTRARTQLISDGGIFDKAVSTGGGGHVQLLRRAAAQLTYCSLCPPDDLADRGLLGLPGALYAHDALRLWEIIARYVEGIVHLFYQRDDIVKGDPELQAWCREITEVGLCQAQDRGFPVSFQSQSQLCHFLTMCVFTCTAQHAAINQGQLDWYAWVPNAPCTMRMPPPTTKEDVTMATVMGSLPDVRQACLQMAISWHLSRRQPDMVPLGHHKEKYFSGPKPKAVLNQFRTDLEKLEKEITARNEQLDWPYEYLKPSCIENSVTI
# Assay: Primary qHTS assay for inhibitors of human arachidonate 12S-lipoxygenase (ALOX12): Round 2
# Conditions: purified 12hLO, xylenol orange hydroperoxide absorbance; series mostly up to 108 µM; activity change, negative = inhibition: at the top concentration
# Procedure, shortened: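 Purified human 12hLO at 150 nM in 25 mM Hepes, 0.01% Triton X-100, pH 7.0, preincubated 15 min at room temperature with compound. Reaction started with 40 uM arachidonic acid, 30 min at room temperature. Hydroperoxide measured by Fe-xylenol orange, 573/405 nm absorbance ratio.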
# % is set by controls: 0 for no effect and ±100 for the full control effect; potency is the fitted concentration of half-maximal effect.
SMILES,"activity change, negative = inhibition",Potency
COc1ccc(C2/C(=C(/O)c3ccc(OC(C)C)cc3)C(=O)C(=O)N2CCCN2CCOCC2)cc1 (stereo not drawn),-14.3%,–
Cc1ccc([S+](=O)([O-])N2CCC3(CC2)CC(=O)N(c2ccccc2)c2ccccc2O3)cc1,0.498%,–
O=C(NCc1coc(-c2cccs2)n1)C1CCCN(C(=O)c2ccc(F)cc2)C1 (stereo not drawn),-2.26%,–
CC(=O)SC(CC(=O)c1ccccc1)c1ccccc1 (stereo not drawn),6.08%,–
CCCN(CC(F)(F)F)C(=O)c1ccc(NC(=O)NC(C)C)cc1,-27.5%,–
CN(C(=O)CN1CCN(c2cc(-c3ccc(OCc4ccccc4)cc3)ncn2)CC1)c1ccccc1,–,10 µM (active)
Cc1ccc(C(=O)NC(c2ccc3c(c2)OCCCO3)C(C)C)cn1 (stereo not drawn),-5.47%,–
Cc1cc(C)c(/C=N/NC(=O)c2ccccc2)c(C)c1,-20.9%,–
COc1ccc(C2NC(=O)C(=O)/C2=C(\O)c2ccc(Cl)cc2)cc1OC (stereo not drawn),–,28.2 µM (active)
COc1ccc(C)cc1CN(C)C(=O)CCn1ccc2ccccc21,-19.6%,–
O=C(c1ccco1)N1CCN=C1SCc1cccc(Cl)c1,-7.97%,–
Cc1cccc(NC(=S)NCCc2ccc(F)cc2)c1C,–,39.8 µM (active)
Cc1cccc(NC(NC(=O)C(C)C)(C(F)(F)F)C(F)(F)F)c1,-27.2%,–
CCc1ccc(CN(C)C(=O)Cn2cnc3c2c(=O)n(C)c(=O)n3C)cc1,-21.2%,–
COc1ccc(Nc2nc3ccccc3nc2NS(=O)(=O)c2ccc(OC)cc2)cc1,30.7%,–
COc1cc(=O)n(-c2ccc(C)cc2)nc1C(=O)Nc1cccc(Cl)c1C,4.75%,–
CCCNC(=O)N1CCC(N(C)C2CCOCC2)CC1,63.3%,–
CCOC(=O)Cn1c(=O)n(-c2ccccc2OC)c2nc(-c3cccc(F)c3)nc(C(N)=O)c21,–,11.2 µM (active)
CCCn1nc(C(=O)NC2CCN(C(C)C)CC2)c2ccccc2c1=O,3.11%,–
O=C(NC1CCN(Cc2ccccc2)C1)c1cc2ccccc2oc1=O (stereo not drawn),7.23%,–
COc1ccc(Cn2c(CN(C)S(C)(=O)=O)n[nH]c2=O)cc1,68.5%,–
CC(=O)NC1(C)CN(Cc2ccc(-c3ccc4c(ccn4C)c3)s2)C1,-9.28% [at 176 µM],–
CC(Sc1cc(F)ccc1F)C(=O)Nc1ccnn1C(C)C (stereo not drawn),-13.5%,–
Cc1ccc(-n2nnc(C(=O)NCC(C)C)c2C)cc1Cl,-28.3%,–
COc1c(I)cc(Br)cc1/C=C/C(=O)O,-10.9%,–
COc1ccccc1C(=O)OCc1ccc(F)cc1,1.27%,–
COc1ccccc1CNC(=O)c1ncoc1-c1cccc(C)c1,3.56%,–

SMILES,"activity change, negative = inhibition",Potency
COc1ccc(N2CCN(c3nc(-c4ccccc4F)nc4ccccc34)CC2)cc1,-11.4%,–
CC(=O)c1ccc(NC(=O)C(C)Sc2nnc(-c3ccco3)n2-c2ccccc2)cc1 (stereo not drawn),7.66%,–
Cc1nn2c(c1-c1ccccc1C(C)C)N(C(=O)c1cccc(C#N)c1)CCC2,-3.15% [at 176 µM],–
Cn1c(SCC(=O)N2CCc3ccccc32)nnc1-c1ccc(F)cc1,-7.62%,–
Cc1c(CCC(=O)NCc2ccc3c(c2)OCO3)c(=O)oc2cc(O)ccc12,21.8%,–
Cc1cc(C(=O)OCC(=O)NC(=O)c2ccccc2)c2ccccc2n1,8.94%,–
C=CCc1ccc(OCC(O)CN2CCN(Cc3ccccc3)CC2)c(OC)c1 (stereo not drawn),-23.6%,–
CCn1nc(C(=O)N(C)Cc2cnn(-c3ccccc3)c2)c2ccccc2c1=O,44.5%,–
COc1ccc(/C=C2/C(=O)OCc3cc(OC)c(OC)cc32)c(OC)c1,-14.4%,–
Cc1cc(NC(=O)CCN2CCN(Cc3ccccc3)CC2)ccc1Br,–,3.16 µM (active)
COc1ccc(N2C(=O)CC(Nc3ccc(F)cc3)C2=O)c([N+](=O)[O-])c1 (stereo not drawn),0.124%,–
CCCCC(=O)Nc1ccccc1C(C)CC (stereo not drawn),2.54%,–
COc1cc(/C=C/c2ccc(/C=C/c3cc(OC)c(OC)c(OC)c3)cc2)cc(OC)c1OC,6.7%,–
Cc1ccc(NC(=S)Nc2ncccc2C)c(C)c1,–,8.91 µM (active)
Cc1ccc(C(=O)N2CCC(c3n[nH]c(=O)n3-c3ccccc3)CC2)cc1F,–,28.2 µM (active)
O=C(Nc1ccccc1F)N1CC2CCC(C1)N2Cc1ccc(-c2cccnc2)cc1,0.675% [at 6.33 µM],–
CCOC(=O)c1c(NC(=O)C2(C)Cc3ccccc3C(=O)O2)sc2c1CCCC2 (stereo not drawn),-14.7%,–
CSCC[C@H](NC(=O)CSc1cc(Cl)ccc1Cl)c1nc2ccccc2[nH]1,–,44.7 µM (active)
CCCCn1c2ccccc2c2nnc(SCc3ccc(F)cc3)nc21,-38.6%,–
Cc1cccc2c1NC(=O)C21CC(=O)Nc2c1cnn2C(C)(C)C (stereo not drawn),-1.1%,–
O=C1COc2ccc(Nc3ccccc3F)nc2CN1Cc1ccccc1F,-16.2% [at 176 µM],–
CC(=O)NC1(C)CCN(Cc2cccc(-c3ccc(C(=O)c4ccccc4)cc3)c2)C1 (stereo not drawn),–,39.8 µM (active)
CC(Oc1ccc(-c2ccccc2)cc1)C(N)=O (stereo not drawn),47.2%,–
Cc1cccc(NC2=NC(c3cccnc3)n3c(nc(C)cc3=O)N2)c1 (stereo not drawn),39.2%,–
COCCN1C(=O)C(O)=C(C(=O)c2ccc(C)o2)C1c1ccc(O)c(OC)c1 (stereo not drawn),–,17.8 µM (active)
Cc1ccc(/C=C/C(=O)Nc2ccc([N+](=O)[O-])c(NC(=O)/C=C/c3ccc(C)o3)c2)o1,–,6.31 µM (active)
